Among the data in PubChem BioAssay (NCI) are growth values, retold here.

Experiment in all cases: NCI-60 one-dose screen, 48 h (100 = growth as untreated, 0 = no growth, -100 = all killed)
Common to all, as to settings: 10 µM unless noted

For test [1], the system named is DU-145 prostate.
Test [2] relates to K-562 leukemia.
For test [3], the system named is MALME-3M melanoma.
In test [4] the test system is MDA-MB-231 breast.
Test [5] deals with RXF 393 renal.
Test [6] concerns SF-268 CNS.
Test [7] concerns SF-295 CNS.
Test [8] relates to SF-539 CNS.
Test [9] relates to UACC-257 melanoma.
The test system of test [10] is M14 melanoma.

Several values for one entry are separate records, joined by “and”; a condition that tells them apart may be missing. Equal entries are not always repeated. This is part of a sample that, as a whole, favours compounds with a hit. Of some 83,000 tested, about 20% had one in any assay.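 Note: values are percent growth. 100 is the growth of untreated cells, values between 100 and 0 indicate rising inhibition; between -100 and 0 indicates cell death.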 A number with no mark means an inactive call. Activity calls are given as the source filed them. The calls were made as follows: active = growth percent below 10; inactive = the rest. Where a SMILES comes first, the peptide text is derived from it.

On to `O=C1OC(C(O)C(O)CO)C(O)=C1O` (centres undefined), for which the growth was 115% in test [1]; 99% and 90.4% in test [2]; 94.2% in test [3]; 116% and 101% in [4]; 116% in [5]; 109% and 105% in test [6]. Also, the growth is 136% and 101% in [7]; 96.8% in [8]; 98.7% and 88.2% in test [9].

With `O=[N+]([O-])c1cccc(SSc2cccc([N+](=O)[O-])c2)c1`, the growth was 112% in test [1]; 94.3% in test [2]; 97.2% in [3]; 95.4% in test [4]; 123% in test [5]; 106% in [6]. The values for the growth in test [7], in test [8] and in [9] were 108%, 102% and 110%, respectively.

Turning to `COc1ccc(N/C=C/C2=[N+](C)c3ccccc3C2(C)C)c(OC)c1`, the growth in test [1] was 102%; in test [2] it was 103%; in [3], 85.5%; in test [4], 85.2%; in test [5], 97.4%; in test [6], 95.6%. Moreover, the values for the growth in test [7], in test [8] and in [9] were 86.2%, 102% and 99.5%, respectively.

On to `C#CCOC(=O)Nc1ccccc1`, for which the growth in [1] was 106%; in [2], 96.9%; in test [3], 115%; in [4] it was 116%; in test [5], 124%; in [6], 105%. In addition, the growth in test [7] was 107%; in test [8], 97.5%; in test [9], 93.7%.

In the case of `CN(C)c1ccc(/C=C\C(=O)c2ccccc2)cc1`, the growth in [1] is 86.8% and 89.2% and 79.1%; in [2] it was 15.3% and 26.7% and 42.6%; in test [3], 87.5% and 84.4% and 83%; in test [4] it was 104% and 84.4% and 105%; in [5] it was 92.4% and 102%; in [6] it was 92.4% and 90% and 85.2%. The growth in [7] was 66.3% and 91.5% and 98%; in test [8], 88% and 95.7% and 94.4%; in test [9], 83.8% and 92.7% and 98.1%; in test [10], 89.7% and 79.2% and 72.5%.

With `O=C1c2c(O)ccc(O)c2C(=O)c2c(NCCNCCO)ccc(NCCNCCO)c21`, the growth in test [1] was -36.8% (active) and -51.3% (active); in test [2] it was -5.45% (active) and -77.6% (active); in test [3], -64.6% (active) and -88.2% (active); in test [4] it was -84.3% (active) and -77.3% (active); in [5] it was -86.4% (active) and -68.9% (active); in [6], -73% (active) and -80% (active). The growth in test [7] was -37.8% (active) and -39.6% (active); in test [8], -38.4% (active) and -84% (active); in test [9] it was -4.02% (active) and -47.7% (active).

For `CCN(CCNS(C)(=O)=O)c1ccc(N)c(C)c1`, the growth in [1] was 70.4% and 123%; in test [2], 27.9% and 95.5%; in [3], 93.6% and 119%; in test [4], 109% and 97.4%; in test [5], 72.4% and 78.3%; in test [6] it was 93.3% and 94.9%. In addition, the growth in test [7] was 103% and 116%; in [8], 113% and 105%; in test [9] it was 89.7%.

As for `Cc1cc2ccccc2cn1`, the growth is 114% and 122% in test [1]; 118% and 102% in test [2]; 101% and 100% in [3]; 97.9% and 107% in test [4]; 104% in test [5]; 101% and 134% in test [6]. In addition, the growth in [7] is 100% and 90.3%; in test [8], 102% and 98.7%; in test [9] it was 97.3%.

Consider `NC(Cc1ccccc1)C(=O)NC(Cc1ccccc1)C(=O)O` (stereo not drawn) (H-Phe-Phe-OH; configuration not given here), for which the growth in test [1] is 111% and 106%; in test [2] it was 97.9% and 114%; in [3], 99.4%; in [4], 115% and 108%; in test [5] it was 105%; in test [6], 101% and 106%. Further, the growth is 107% and 99.4% in test [7]; 101% and 92.6% in test [8]; 88.2% and 92.8% in [9].

`Cc1ccc(=O)[nH]n1`: the growth in test [1] is 101% and 116%; in test [2] it was 99.7% and 97.2%; in test [3], 112% and 106%; in test [4], 118%; in test [5] it was 105%; in [6], 99.4% and 103%. For the same compound, the growth in test [7] was 113% and 101%; in test [8], 110% and 109%; in test [9], 101% and 94.1%.

Turning to `COc1ccc2cc1Oc1ccc(cc1)C[C@H]1c3cc(c(OC)cc3CCN1C)Oc1c(OC)c(OC)cc3c1[C@H](C2)N(C)CC3`, the growth in test [1] was 53.1%; in test [2], -75.4% (active); in test [3] it was 16.3%; in test [4] it was 8.45% (active); in [5], 47.2%; in test [6], 78.2%. For the same compound, the growth in test [7] is 71.8%; in [8], -74.4% (active); in [9], 46.2%.

For `O=C(Cc1ccccc1)c1ccc(O)c(Cl)c1`, the growth is 18.5% in test [1]; 21.4% in test [2]; 50.2% in test [3]; 49.8% in test [4]; 41.7% in test [5]; 41.7% in test [6]. Moreover, the growth in test [7] is 47.8%; in [8], 32.9%; in test [9], 66.7%.
